Sampled rows, rich in hits. Any-hit rate of the full collection: about 2.4%.
D2 ag-1: Beta-Arrestin HTS for Positive Allosteric Modulators of the Human D2 Dopamine Receptor: Agonists; AID 624465, 2012; D(2) dopamine receptor (Homo sapiens), P14416; activation, % (test concentration not listed); 360,000 tested, 0.084% active; DiscoveRx PathHunter D2 beta-arrestin, luminescence, 90 min; 100% = 57 uM dopamine signal; in the data active = activation above about 40%; inconclusive = between about 15% and that limit
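Agonist mode: compounds alone added to overnight-plated D2 PathHunter cells for 90 min at 37 C, with 57 uM final dopamine (EC100) defining full response. Beta-arrestin recruitment detected by chemiluminescent reagent, read after 1 h at ambient temperature.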
D2 antag: HTS Assay for Allosteric Antagonists of the Human D2 Dopamine Receptor: Primary Screen for Antagonists. HEK293 TREx D2 cells, calcium flux, dopamine EC80. AID 485344, 2010. 340,000 tested, 2% active. inhibition, % at 10 µM; in the data active = inhibition above about 30%; inactive = below that, where a call was filed; also: 0% is about no effect
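Read-out: kinetic calcium fluorescence (1 cycle/s) in inducible HEK293 T-REx D2 cells after an EC80 dopamine addition that followed 180 s compound preincubation. Loss of the dopamine response indicates antagonism.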
D2 ag-2: HTS Assay for Allosteric Agonists of the Human D2 Dopamine Receptor: Primary Screen for Agonists. activation, % at 2 µM. 340,000 tested, 0.53% active. AID 485358, 2010. HEK293 T-REx D2 cells, calcium flux agonist mode;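 active = activation over 3 SD above normal in the single-dose calcium agonist read, cut at about 30% in these data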; also: 0% is about no effect
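Tetracycline-induced HEK293 Trex cells with D2 receptor force-coupled to calcium signaling, plated overnight at 30 C and loaded with no-wash calcium dye. Calcium flux read kinetically for 180 s after compound addition; responses flag agonists.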
D2 PAM-1: Beta-Arrestin HTS for Positive Allosteric Modulators of the Human D2 Dopamine Receptor: Potentiators | D(2) dopamine receptor (Homo sapiens), P14416 | DiscoveRx D2 beta-arrestin cells, luminescence, 90 min; 100% = 57 uM dopamine signal | potentiation, % (no concentration beside the values) | 360,000 tested, 0.23% active; in the data active = potentiation above about 50%; inconclusive = mostly about 30% to 49%
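PathHunter D2 cells, attached overnight at 37 deg C, received compound in DMSO plus dopamine at EC20 (50 nM final) for 90 min at 37 deg C. Beta-arrestin recruitment was read as luminescence after 1 h with detection reagent at ambient temperature.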
D2 PAM-2: HTS Assay for Positive Allosteric Modulators of the Human D2 Dopamine Receptor: Primary Screen for Potentiators | D(2) dopamine receptor (Homo sapiens), P14416 | HEK293 T-REx D2, calcium flux, EC20 dopamine potentiation | potentiation, % at 10 µM | 340,000 tested, 0.34% active | AID 485347, 2010;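 active = potentiation over 3 SD above the plate norm, cut at about 30% in these data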; also: 0% is about no effect
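Tetracycline-induced Hek293 Trex D2 cells, force-coupled to calcium, loaded with no-wash calcium dye. Compound added with 180 s kinetic read for agonism, then EC20 dopamine and a further 180 s read for potentiation.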
D3 arrestin ag: qHTS of D3 Dopamine Receptor Agonist: D3 Dopamine Receptor B-arrestin Agonist Confirmatory Assay | shares compounds with D2 ag-2 | DiscoveRx D3 beta-arrestin cells, luminescence, 90 min | Potency, µM (doses to about 76.9 µM), without a hit: at the top dose activation, actives largely listed as activators | 2,300 tested, 4% active;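 also: potency is read from the fitted curve at half-maximal effect; 100% = dopamine control response; nearly all actives have a fitted effect of over 70% in size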
Target sequence (P35462 whole entry, looked up): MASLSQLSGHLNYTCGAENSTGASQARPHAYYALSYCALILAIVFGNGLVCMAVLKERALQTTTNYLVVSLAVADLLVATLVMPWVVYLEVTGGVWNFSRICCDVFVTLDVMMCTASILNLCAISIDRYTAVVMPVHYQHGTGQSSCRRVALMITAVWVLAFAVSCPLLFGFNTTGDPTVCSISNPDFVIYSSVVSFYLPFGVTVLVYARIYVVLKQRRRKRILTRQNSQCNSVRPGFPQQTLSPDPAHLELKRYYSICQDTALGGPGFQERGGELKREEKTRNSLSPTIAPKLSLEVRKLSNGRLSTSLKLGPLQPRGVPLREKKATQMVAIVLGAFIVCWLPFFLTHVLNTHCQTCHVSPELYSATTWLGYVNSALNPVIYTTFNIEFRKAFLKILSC
D2 ag-3: qHTS of D3 Dopamine Receptor Agonist: D2 Dopamine Receptor B-arrestin Agonist Counterscreen. DiscoveRx PathHunter D2 beta-arrestin, luminescence, 90 min; response scale: percent relative to full dopamine signal. Potency, µM (titrated, usually from 76.9 µM), for the others: top-dose activation, actives largely listed as activators. shares compounds with D2 ag-2. 2,300 tested, 5.9% active; also: potency is read from the fitted curve at half-maximal effect; % of control where 0% means no effect; nearly all actives have a fitted effect of over 70% in size
Numbers without * were called inactive; ? = inconclusive; . = not tested or not shown. Unless noted, calls follow the shape of the dose curve; as a rule, active = well fitted activation curve with a large enough effect; inconclusive = small, poorly fitted or top-dose-only effect; inactive = flat fitted curve, though single readings scatter.

SMILES	D2 ag-1	D2 antag	D2 ag-2	D2 PAM-1	D2 PAM-2	D3 arrestin ag	D2 ag-3
Cc1cccc(C)c1OCC(O)CN1CCc2ccccc2C1 (stereo unspecified)	-6	.	.	-16	.	.	.
Cc1cc(C)c2c(CC(=O)Nc3ccccc3C(F)(F)F)coc2c1	.	.	-1	.	-25	.	.
CC(=O)Nc1ccc(NC(=O)CCc2nc3cccnc3n2Cc2cccs2)cc1	.	.	-1	.	.	.	.
COc1ccc(-n2ncc(C(=O)NCc3ccc4c(c3)OCO4)c2C2CCN(C(=O)OC(C)(C)C)CC2)cc1	.	.	0	.	-1	.	.
CCOc1ccc(CN2CCN(C(=O)c3ccco3)CC2)cc1	54*	.	.	57*	.	?	4.5µM*
O=C(NCCN1CCN(c2ccccc2)CC1)C1CCN(S(=O)(=O)N2CCOCC2)CC1	?	61*	84*	6	-24	?	?
O=C(c1ccccc1)N1CCN(Cc2ccc3c(c2)OCO3)CC1	0	8	16	-25	-32	.	.
O=C(C1CCN(S(=O)(=O)c2ccc(Cl)c(C(F)(F)F)c2)CC1)N1CCC1	5	-9	1	-1	1	0%	1%
O=C(Cn1cnc2ccccc2c1=O)N1CCN(Cc2ccc3c(c2)OCO3)CC1	?	55*	50*	-4	-13	16%	?
C=CC[n+]1c(-c2ccc(Cl)cc2Cl)csc1Nc1c(C)n(C)n(-c2ccccc2)c1=O	-7	49*	57*	-28	-16	-48%	-10%
Cc1nc2ccccc2nc(=O)c1NNc1ccccc1	-3	8	75*	0	-23	-8%	-3%
O=C(COC(=O)c1ccccn1)NC(=O)c1ccccc1	-7	-11	-1	-3	8	-4%	-6%
Cc1ccc(C)c(NS(=O)(=O)c2ccc(-c3ccc(=O)[nH]n3)o2)c1	8	6	44*	2	-9	-1%	22%
COc1cc(CCC(C)NCc2ccccc2)ccc1O (stereo unspecified)	?	75*	79*	-12	-35	-4%	?
COc1ccc(OC)c(NC(=O)NC2CCCCCCC2)c1	15	10	0	-41	-17	.	.
COc1ccc(C(OCC(O)CNCCc2ccccc2)c2ccc(OC)cc2)cc1 (stereo unspecified)	-6	8	51*	-18	-17	-5%	9%
CCN(C(=O)COC(=O)c1ccc(O)cc1O)c1c(N)n(Cc2ccccc2)c(=O)[nH]c1=O	-3	-6	-1	1	-1	-3%	-5%
COc1ccc(N2CCN(CCCNC(=O)Cn3c(=O)c4cccn4c4cccnc43)CC2)cc1	1	-17	8	-10	-23	.	.
COC(=O)c1cc(S(=O)(=O)N2CCC(c3ccccc3)C2)c[nH]1 (stereo unspecified)	1	13	0	-7	-25	.	.
COc1ccc2c(c1)OC[C@H]1[C@H]2N2C(=O)CN(C)C(=O)[C@@]2(C)[C@H]1c1ccccc1	0	-3	1	-5	11	-5%	-1%
COc1ccc(NC(=O)C2CCCN(c3c4c(nc5ncnn35)CCC4)C2)cc1 (stereo unspecified)	-2	-7	0	-5	9	.	.
CCOc1ccc(CNC(=O)CCCn2c(=O)c3cccn3c3ccc(F)cc32)cc1	.	.	0	.	0	.	.
COc1cccc(Cn2c(=O)n(-c3cc(C)cc(C)c3)c(=O)c3oc4ccccc4c32)c1	.	.	-1	.	-1	.	.
